Measurements as given in PubChem BioAssay AID602376 (Johns Hopkins Ion Channel Center, 2012).
Entries with a potency or affinity are not part of this list. Inconclusive results are not listed. The source made the active and inactive calls.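 How the source made its calls: active means raises choline transporter activity at one or more tested doses and gives a fitted dose-response curve; inconclusive means no clear call, values can overlap the other calls; inactive means no choline transporter activation at any dose, or no curve.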

biological target: High affinity choline transporter 1 (Homo sapiens) (UniProt Q9GZV3); assay: CHT activators, dose response, cell-based, 10-point CRC, membrane potential dye (AID 602376); settings: HEK293-CHT, choline-induced membrane potential dye, cells express CHT LV-AA mutant; series mostly up to 67 µM
Sequence (Q9GZV3 whole entry, looked up): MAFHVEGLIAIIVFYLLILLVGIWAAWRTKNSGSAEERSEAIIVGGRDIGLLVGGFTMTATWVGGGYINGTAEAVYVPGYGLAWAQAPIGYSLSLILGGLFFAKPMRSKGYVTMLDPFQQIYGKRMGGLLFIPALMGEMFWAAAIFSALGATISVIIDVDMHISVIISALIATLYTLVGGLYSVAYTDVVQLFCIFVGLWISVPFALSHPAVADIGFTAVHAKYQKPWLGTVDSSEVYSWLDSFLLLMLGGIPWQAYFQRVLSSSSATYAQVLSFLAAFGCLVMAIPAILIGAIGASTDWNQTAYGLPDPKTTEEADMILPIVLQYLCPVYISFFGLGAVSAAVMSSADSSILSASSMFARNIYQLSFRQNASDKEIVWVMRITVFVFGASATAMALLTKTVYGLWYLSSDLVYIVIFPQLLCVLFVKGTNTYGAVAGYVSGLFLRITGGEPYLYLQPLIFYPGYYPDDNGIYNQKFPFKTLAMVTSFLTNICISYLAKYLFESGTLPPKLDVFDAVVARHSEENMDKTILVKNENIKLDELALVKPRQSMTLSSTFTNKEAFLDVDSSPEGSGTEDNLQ

outcome, inactive:
COc1cc(-c2noc(C)c2C#Cc2ccccn2)cc(OC)c1OC, COc1ccc(Br)cc1CN(C)C(=O)c1ccccc1OCc1c(C)noc1C, COc1ccc(C(N)c2nccc3cc(OC)c(OC)cc23)cc1OC (stereo not given), O=C(NCCC1=CCCCC1)C1CCN(Cc2cnn(-c3ccccc3)c2-n2cccc2)CC1, CCOC(=O)c1c(CSc2ccsc2)n(C)c2cc(Br)c(O)c(CN(C)C)c12, COc1ccc(CN2CCC(N(CCc3ccccc3)Cc3ccccc3)CC2)c(OC)c1, COc1ccc(-c2noc(CSc3nc4ccccc4c(=O)n3-c3ccccc3)n2)cc1OC, CCOC(=O)C1CCN(C(=O)CCc2nnc3ccc(N4CCN(C)CC4)nn23)CC1, CCc1ccc(C(O)(CNCc2ccccc2)c2ccccc2)cc1 (stereo not given), Clc1ccc(CN2C3=NCCN3c3ccccc32)cc1Cl, Cc1cc(N2CCN(Cc3cn(C)nc3-c3ccccc3F)CC2)cc(C)n1, CC(Sc1ccc(Cl)cc1)C(=O)Nc1ccccc1-c1ccccc1 (stereo not given), Cc1nnc(N2CCC(C(=O)N3CCCCC3)CC2)c2nn(-c3ccc(Cl)cc3)c(C)c12, N#Cc1c(N)oc(-c2ccco2)c1-c1ccco1, O=C1CCCCCCCCCC/C(=N\O)CCCO1, COC(=O)CNC(c1ccccc1)c1cc(C)ccc1NC(=O)c1cccc(Cl)c1 (stereo not given), CN1CCN(Cc2nc3ccccc3c(=O)n2Cc2nc(-c3ccccc3F)cs2)CC1, CCOc1ccc(S(=O)(=O)NCc2ccco2)c2ccccc12, CCc1cccc(OCCn2nc(C(=O)O)c3ccccc3c2=O)c1, COc1cccc(C(c2nnnn2Cc2ccco2)N2CCN(c3cccc(C)c3C)CC2)c1OC (stereo not given), COc1ccccc1N(C(=O)c1ccco1)C(C(=O)NC1CCCC1)c1cccs1 (stereo not given), CCOC(=O)c1c(C)n(-c2ccccc2)c2ccc(OCCN(C)C)cc12, Cn1c(=O)c2c(nc(CN3CCCCC3)n2CCc2ccccc2)n(C)c1=O, CCC(=O)N1CCN(c2ccccc2NC(=O)c2ccc([N+](=O)[O-])o2)CC1, O=C(COc1ccccc1)NCC(c1ccco1)N1CCN(c2ccccc2)CC1 (stereo not given), Cc1cccc2c(=O)cc(C)n(CC(=O)N3CCOCC3)c12, CCc1ccc(OCC(=O)N/N=C/c2cc([N+](=O)[O-])ccc2N2CCOCC2)cc1, CCOc1cc(NC(=O)c2ccco2)c(OCC)cc1NC(=O)c1ccco1, COc1ccc(-c2csc3nc(C)nc(N4CCCCC4)c23)cc1OC, CCN1CCc2nc(NC(=O)C(c3ccccc3)c3ccccc3)sc2C1, CC(C)CCNC(=O)/C=C/c1ccc(Br)cc1, O=c1c2ccccc2nc2n1C(CSCc1ccc(Cl)cc1)CS2 (stereo not given), Cc1noc(C)c1CSc1nc2ccccc2c(=O)n1-c1ccccc1, COc1ccc(N2CCN(c3oc(COc4ccccc4)nc3C#N)CC2)cc1, O=C(Nc1cccc(Cl)c1N1CCOCC1)c1cc([N+](=O)[O-])ccc1N1CCOCC1, CCc1ccc(NC(=O)CSc2nc3ccccc3c(=O)n2CCCN2CCC(C)CC2)cc1, COC(=O)C1=C(C)N(Cc2ccccc2)C(=NCC(C)C)N[C@H]1c1ccccc1, Cc1ccccc1OCc1n(CC(=O)OC2CC(C)CCC2C(C)C)c2ccccc2[n+]1C (stereo not given), NCCCC[C@H]1CN=C(N)N1CCCCC1CCCCC1, Cn1c(=O)c(=O)n(C)c2cc(S(=O)(=O)N3CCC(N4CCCCC4)CC3)ccc21
